Experimental data from PubChem BioAssay (NCATS).
Inconclusive results are not listed. Calls of active or inactive are those of the source. Calls follow the shape of the dose curve; as a rule, active = well fitted curve in the direction sought with a large enough effect; inconclusive = small, poorly fitted or top-dose-only effect, or another doubt; inactive = no such curve, though single readings can be large; an effect the other way counts as inactive or inconclusive.

Key:
[1] = Cell Viability - LYMP2-004 (AID 966); also: nearly all actives have a fitted effect of over 65% in size
Summary of the method: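 Human lymphoblastoid cells (2500/well) in complete medium were treated with compounds for 24 hr at 37 C, then intracellular ATP was measured by CellTiter-Glo luminescence. AC50 values came from Hill-equation fits of concentration-response data.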

[2] = Cell Viability - LYMP2-005 (AID 967); also: series mostly up to about 92 µM
Summary of the method: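 qHTS viability screen in LYMP2-005 cells: 24 h at 37 C with compound, ATP luminescence via CellTiter-Glo, AC50 from Hill curves.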

[3] = Cell Viability - LYMP2-009 (AID 968); also: series mostly up to about 92 µM; nearly all actives have a fitted effect of over 55% in size
[4] = Cell Viability - LYMP2-011 (AID 969); also: nearly all actives have a fitted effect of over 60% in size
Summary of the method: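 Human lymphoblastoid cells (2500/well) were plated in complete medium, preincubated 5 hr at 37 C, then exposed to compounds for 24 hr at 37 C. Intracellular ATP was read by CellTiter-Glo luminescence, and AC50 came from Hill-equation concentration-response fits.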

[5] = Cell Viability - LYMP2-013 (AID 970); also: series mostly up to about 92 µM; nearly all actives have a fitted effect of over 55% in size
Summary of the method: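 Human lymphoblastoid cells, 2500/well, were preincubated 5 hr at 37 C, then treated with compounds for 24 hr at 37 C in complete medium. Intracellular ATP was read by CellTiter-Glo luminescence; AC50 from Hill-equation fits of concentration-response data.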

[6] = Cell Viability - LYMP2-015 (AID 971); also: nearly all actives have a fitted effect of over 55% in size
Summary of the method: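 Human lymphoblastoid cells (2500/well) in complete medium were preincubated 5 hr at 37 C, then compound-treated 24 hr at 37 C. Intracellular ATP was read by CellTiter-Glo luminescence after 30 min at room temperature; AC50 came from Hill-equation concentration-response fits.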

[7] = Cell Viability - LYMP2-017 (AID 972); also: series mostly up to about 92 µM; nearly all actives have a fitted effect of over 55% in size
Summary of the method: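 Human lymphoblastoid cells (2500/well) were seeded in complete medium, held 5 hr at 37 C, then exposed to compounds for 24 hr at 37 C. Intracellular ATP was read by CellTiter-Glo luminescence after 30 min at room temperature, with AC50 values from Hill-equation fits.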

[8] = Cell Viability - LYMP2-019 (AID 973); also: nearly all actives have a fitted effect of over 55% in size
Summary of the method: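 Human lymphoblastoid cells were seeded at 2500 cells/well, preincubated 5 hr at 37 C, then exposed to compounds for 24 hr at 37 C in complete medium. Intracellular ATP was measured by CellTiter-Glo luminescence; AC50 from Hill fits.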

[9] = Cell Viability - LYMP2-021 (AID 974)
Summary of the method: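 Human lymphoblastoid cells (2500/well) were preincubated 5 hr at 37 C, then exposed to compounds for 24 hr at 37 C in complete medium. Intracellular ATP was read by CellTiter-Glo luminescence; AC50 came from Hill-equation fits of concentration-response data.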

[10] = Cell Viability - LYMP2-023 (AID 975)
Summary of the method: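 Human lymphoblastoid cells (2500/well) were preincubated 5 hr at 37 C, then exposed to compounds for 24 hr at 37 C in complete medium. Cellular ATP was read by CellTiter-Glo luminescence, and AC50 came from Hill-equation fits.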

Measured: Potency

CC(=O)Nc1ccccc1C
inactive: all assays above

Cc1ccco1
inactive: all assays above

CCCCOCCOCCOCCCC
inactive: all assays above

O=[N+]([O-])c1cccc(C(F)(F)F)c1
inactive: all assays above

Oc1c(Cl)ccc(Cl)c1Cl
inactive: all assays above

NCCCCCCN
inactive: all assays above

Nc1cccc(O)c1
inactive: all assays above

O=C(O)c1ccccc1C(=O)O
inactive: all assays above

CCCC=O
inactive: all assays above

CC(C)=CCl
inactive: all assays above

O=[N+]([O-])c1ccc(NCCO)c(OCCO)c1
inactive: all assays above

ICCc1ccccc1
inactive: all assays above

C[C@@H]1CC2(OC3C[C@@]4(C)C5=CC[C@H]6C(C)(C)C(O[C@@H]7OC[C@@H](O)[C@H](O)[C@H]7O)CC[C@@]67C[C@@]57CC[C@]4(C)C31)OC(O)C1(C)OC21 (some centres undefined)
inactive: all assays above

Cc1ccc([N+](=O)[O-])c(N)c1
inactive: all assays above

CC(C)N=C=NC(C)C
inactive: all assays above

Oc1cccc(Nc2ccccc2)c1
inactive: all assays above

CCOCCO
inactive: all assays above

CC(C)(O)C(=O)O
inactive: all assays above

C=CCCCCCC
inactive: all assays above

CCOCCOCC
inactive: all assays above

CC/C=C1/OC(=O)c2ccccc21
inactive: all assays above

CCNc1ccccc1
inactive: all assays above

Cc1c(N)cccc1[N+](=O)[O-]
not listed: [9]
inactive: all other assays above

Cc1c(N)cccc1N
not listed: [9]
inactive: all other assays above

O=P(O)(OCc1ccccc1)OCc1ccccc1
inactive: all assays above

CCC(=O)/C=C/C1C(C)=CCCC1(C)C (centres undefined)
not listed: [8]
inactive: all other assays above

CC1(N)CCC(C(C)(C)N)CC1 (centres undefined)
inactive: all assays above

COC(=O)CS
inactive: all assays above

Cc1ccccc1C=O
not listed: [9]
inactive: all other assays above

CCCCC=O
inactive: all assays above

CCc1ccccc1O
inactive: all assays above

CC(C)(C)OC=O
not listed: [8] | [9]
inactive: all other assays above

Nc1cc(Cl)c(N)c(Cl)c1
not listed: [7] | [10]
inactive: all other assays above

C=CC(=O)NC(C)C
not listed: [7]
inactive: all other assays above

CCCCC(=O)N(C)C
inactive: all assays above

FC(F)(F)c1cccc(Cl)c1
not listed: [7] | [10]
inactive: all other assays above

Cc1cc(C2(c3cc(C)c(O)cc3C)OS(=O)(=O)c3ccccc32)c(C)cc1O
not listed: [8]
inactive: all other assays above

CCc1ccccc1
inactive: all assays above

O=C(O)c1ccc(Cl)cc1Cl
inactive: all assays above

CCN(Cc1ccccc1)c1ccccc1
inactive: all assays above

NC(=O)c1ccccc1[N+](=O)[O-]
not listed: [9]
inactive: all other assays above

CO[Si](CCCNCCC[Si](OC)(OC)OC)(OC)OC
not listed: [9]
inactive: all other assays above

Cc1ccccc1C#N
inactive: all assays above

Cc1ccc(C(=O)O)cc1
inactive: all assays above

C=C(C)C(=O)OCCCCCCCCCC
not listed: [9]
inactive: all other assays above

Nc1ccc(Cl)cc1[N+](=O)[O-]
inactive: all assays above

Cc1nc2ccc(Cl)cc2[nH]1
not listed: [7]
inactive: all other assays above

O=C(O)CNC(=O)c1ccc(CO)o1
not listed: [9]
inactive: all other assays above

Cc1ccc2ccccc2c1[N+](=O)[O-]
inactive: all assays above

CCCC(C)CO (centres undefined)
inactive: all assays above

CC=O
inactive: all assays above

Cc1cc(C)cc([N+](=O)[O-])c1
not listed: [9]
inactive: all other assays above

CC(C)(C)c1ccc(OCC2CO2)cc1 (centres undefined)
inactive: all assays above

C1CCCC1
not listed: [7] | [10]
inactive: all other assays above

CC(C)CCOC(=O)/C=C/c1ccccc1
inactive: all assays above

O=C(O)c1cccc(Cl)c1Cl
not listed: [9]
inactive: all other assays above

c1ccc2c(c1)ccc1ncccc12
inactive: all assays above
